Experimental data from PubChem BioAssay (EPA / NIEHS).
Some structures have more than one record in an assay (separate samples or runs), and their calls can disagree. Active and inactive are the calls of the source. The calls were made as follows: active = hit-call score of the fitted dose curve at least 0.9, where 1 is the maximum; inactive = score below 0.9.

Each molecule was assayed on Caspase-3 (Homo sapiens) (UniProt P42574) (assay: LTEA_HepaRG_CASP3: Life Technologies and Expression Analysis (LTEA) Assay for cysteine-aspartic acid protease (CASP3) using HepaRG (AID 2283477)). Conditions: mRNA level, 48 h; actives raise or lower the signal.
Sequence of Caspase-3 (Homo sapiens) (P42574 whole entry, looked up): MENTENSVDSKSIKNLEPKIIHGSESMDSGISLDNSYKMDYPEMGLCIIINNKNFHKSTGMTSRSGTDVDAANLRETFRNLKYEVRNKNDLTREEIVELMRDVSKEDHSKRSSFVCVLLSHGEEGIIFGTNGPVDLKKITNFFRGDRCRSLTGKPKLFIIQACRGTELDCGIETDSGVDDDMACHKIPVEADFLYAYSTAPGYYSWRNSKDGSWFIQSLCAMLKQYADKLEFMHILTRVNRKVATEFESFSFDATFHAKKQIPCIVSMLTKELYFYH
Protocol: LTEA_HepaRG is a cell based, multiplexed-readout assay that uses HepaRG, a human liver cell line, with measurements taken at 48 hours after chemical dosing on a 96-well plate.LTEA_HepaRG_CASP3 is one of 102 assay component(s) measured in the LTEA HepaRG cell culture assay. It is a marker of Cell proliferation, survival, death.Data from the assay component LTEA_HepaRG_CASP3 was analyzed into 1 endpoint. This assay endpoint, LTEA_HepaRG_CASP3, was analyzed with bidirectional fitting relative to DMSO as the negative control and baseline of activity. Using a type of inducible reporter, measures of mRNA induction for gain or loss-of-signal activity can be used to understand regulation of transcription factor activity. To generalize the intended target to other relatable targets, this assay endpoint is annotated to the protease intended target family, where the subfamily is cysteine protease.
A total of 1060 chemcials from the ToxCast library were tested in eight-point concentration-response experiments. Cell culture and cytotoxicity assays were conducted at Thermo Fisher Scientific's Custom Services facility (Madison, WI). A single lot of human HepaRG cells (Thermo Fisher Scientific, Frederick, MD) was used for the cell culture experiments. 96-well format collagen type I coated plates of human HepaRG cells were prepared using established methods. Briefly, cryopreserved HepaRG cells were thawed, plated at a density of approximately 100,000 cells/well in HepaRG Thaw, Plate, and General Purpose media (HPRG770, Thermo Fisher Scientific), and incubated for 48 hours. 0.5% DMSO was selected as vehicle control to balance the requisite need of DMSO in HepaRG cultures to maintain differentiation (for example, baseline metabolism, proportions of hepatocytes vs. cholangiocytes), while enabling further hepatic receptor pathway activation (for example, PXR and CAR) in response to chemical exposure. 48 hours after plating, the culture medium was replaced with HepaRG Serum-Free Incudtion Media. Cells were exposed to each test chemical in duplicate and maintained in CO2 incubators for another 48 hours. Chemical plates were thawed to room temperature and 200x concentrations of treatment groups were prepared. 8-point conentration-reponse curves were made with the highest exposure at 100 uM, followed by half-log dilutions, all in 0.5% DMSO. Each test plate contained variouse controls, induction positive controls (1mM phenobarbital), cytotoxicity positive controls ([…] aflatoxin B1), vehicle controls (0.5% DMSO), and total lysis controls (0.5% DMSO). Cell morphology images were taken using an Essen IncuCyte FLR automated microscope, with six 96-well plates imaged in about 24 minutes. Images were captured and exported and JPEG files. Spent culture media was transfered to black-well plates for the LDH assay, and remaining media was sorted at -80 C for later use. Cells were treated with RLT buffer and frozen until shipped for gene expression analysis. Total RNA was isolated from the cell suspension in 75 uL of Buffer RLT (Qiagen, Germantown, MD 20874) by Quintiles/Expression Analysis (Durham, NC) using a custom isolation procedure. Total RNA from each plate well was transferred to a preamplification plate. Fluidigm's 96.96 Dynamic ArrayTM (Fluidigm, Amsterdam, the Netherlands) technology was used for gene expression analyses by quantitative reverse transcription polymerase chain reaction (qRT-PCR, performed by Quintiles/Expression Analysis, Durham, NC)89. Standard TaqManTM Assays (Applied Biosystems/ThermoFisher Scientific, Foster City, CA) were used to assess the expression of 93 genes selected based on their selectivity and sensitivity to important hepatic receptors known to be modulated by environmental chemicals; importance in human hepatocyte functionality; and hepatotoxicity. […]

SMILES | outcome | AC50
COP(=S)(OC)Oc1nc(Cl)c(Cl)cc1Cl | inactive | 
CCOC(=O)C(Cl)Cc1cc(-n2nc(C)n(C(F)F)c2=O)c(F)cc1Cl (stereo not given) | inactive | 
CC1COC(Cn2cncn2)(c2ccc(Oc3ccc(Cl)cc3)cc2Cl)O1 (stereo not given) | inactive | 
CO/C=C(/C(=O)OC)c1ccccc1Oc1cc(Oc2ccccc2C#N)ncn1 | inactive | 
O=C(Nc1ccccc1)Nc1ccnc(Cl)c1 |  | 69.9 µM (active)
CCOC(=O)CC(SP(=S)(OC)OC)C(=O)OCC (stereo not given) | inactive | 
COC(=O)C(C)Oc1ccc(Oc2ccc(Cl)cc2Cl)cc1 (stereo not given) | inactive | 
CCc1nn(C)c(C(=O)NCc2ccc(C(C)(C)C)cc2)c1Cl |  | 16.1 µM (active)
Cc1cc(Cl)ccc1OCC(=O)O | inactive | 
N#Cc1cc(Br)c(O)c(Br)c1 |  | 7.76 µM (active)
CC1=C(C(=O)Nc2ccccc2)SCCO1 | inactive | 
Fc1ccc(Oc2ccnc3cc(Cl)cc(Cl)c23)cc1 | inactive | 
CCCCOC(=O)c1ccccc1C(=O)OCCCC | inactive | 
Oc1ccccc1-c1ccccc1 | inactive | 
CCCC1COC(Cn2cncn2)(c2ccc(Cl)cc2Cl)O1 (stereo not given) | inactive | 
COc1nc(NC(C)C)nc(NC(C)C)n1 | inactive | 
CCOc1cc(Oc2ccc(C(F)(F)F)cc2Cl)ccc1[N+](=O)[O-] | inactive | 
CCNc1nc(Cl)nc(NC(C)C)n1 | inactive | 
COC(=O)C=C(C)OP(=O)(OC)OC | inactive | 
COC(=O)N(OC)c1ccccc1COc1ccn(-c2ccc(Cl)cc2)n1 |  | 79.5 µM (active)

SMILES | outcome | AC50
COP(N)(=O)SC (stereo not given) | inactive | 
O=C(O)COc1nc(Cl)c(Cl)cc1Cl | inactive | 
CC(Oc1ccc(Cl)cc1Cl)C(=O)O (stereo not given) | inactive | 
CNC(=O)ON=CC(C)(C)SC | inactive | 
CCCCNC(=O)n1c(NC(=O)OC)nc2ccccc21 | inactive | 
CC(C)Oc1cc(-n2nc(C(C)(C)C)oc2=O)c(Cl)cc1Cl | inactive | 
C=CCC1=C(C)[C@@H](OC(=O)[C@@H]2[C@@H](C=C(C)C)C2(C)C)CC1=O | inactive | 
C#CCOS(=O)OC1CCCCC1Oc1ccc(C(C)(C)C)cc1 (stereo not given) |  | 29 µM (active)
CCCCNC(=O)OCC#CI | inactive | 
CCOP(=S)(OCC)SCn1c(=O)oc2cc(Cl)ccc21 | inactive | 
CON(C)C(=O)Nc1ccc(Cl)c(Cl)c1 | inactive | 
CCCN(CCC)c1c([N+](=O)[O-])cc(S(N)(=O)=O)cc1[N+](=O)[O-] | inactive | 79.2 µM (active)
CN(C)C(=S)SSC(=S)N(C)C | inactive | 
Cc1ccc(-c2c(Cl)nc(C#N)n2S(=O)(=O)N(C)C)cc1 | inactive | 
N#Cc1nn(-c2c(Cl)cc(C(F)(F)F)cc2Cl)c(N)c1S(=O)C(F)(F)F (stereo not given) | inactive | 
CC(C)(C)c1ccc(CSc2cnn(C(C)(C)C)c(=O)c2Cl)cc1 | inactive | 
CCNc1nc(Cl)nc(NCC)n1 | inactive | 
COc1ccc(C(c2ccc(OC)cc2)C(Cl)(Cl)Cl)cc1 | inactive | 
CNC(=S)S | inactive | 
